Experimental data: PubChem BioAssay (NCATS)
Results filed as inconclusive are left out. Entries that show only a call come without a potency. Calls of active or inactive are those of the source. The call rests on the fitted dose curve; in most records, active means well fitted inhibition curve with a large enough effect; inconclusive means small, poorly fitted or top-dose-only effect; inactive means flat fitted curve, though single readings scatter.

Each compound was assayed on CP237 (assay: qHTS profiling for inhibitors of Plasmodium falciparum proliferation (AID 504749; further: nearly all actives have a fitted effect of over 60% in size)). Details: P. falciparum in erythrocytes, SYBR Green DNA, 72 h; series mostly up to 28.7 µM.
Outline: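 SYBR Green fluorescence of parasite DNA, read after lysis and overnight dark incubation, measured growth over 72 h in erythrocyte culture at 0.3% parasitemia and 2.5% hematocrit. Data normalised to DMSO and 0.29 uM artemisinin, with plate-drift correction.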
Potency means the concentration at half of the fitted maximal effect.

Structure (SMILES)	Potency
N=C(N)c1ccc(OCCCCCOc2ccc(C(=N)N)cc2)cc1	251 nM (active)
OC(Cn1cncn1)(Cn1cncn1)c1ccc(F)cc1F	inactive
CCOC(=O)c1ccc(OC(=O)CCCCCN=C(N)N)cc1	inactive
CN(CCOc1ccc(CC2SC(=O)NC2=O)cc1)c1ccccn1 (stereo unspecified)	inactive
CC(C)(C#N)c1cc(Cn2cncn2)cc(C(C)(C)C#N)c1	inactive
NC(=O)c1cccnc1	inactive
COc1nc(N)nc2c1ncn2[C@@H]1O[C@H](CO)[C@@H](O)[C@@H]1O	inactive
S=P(N1CC1)(N1CC1)N1CC1	inactive
CN1CCN(c2c(F)cc3c(=O)c(C(=O)O)cn(CCF)c3c2F)CC1	inactive
COc1ccc(-c2ccc3cc(C(=O)O)ccc3c2)cc1C12CC3CC(CC(C3)C1)C2	inactive
Cc1nnc(NS(=O)(=O)c2ccc(N)cc2)s1	inactive
Cc1ccnc2c1NC(=O)c1cccnc1N2C1CC1	inactive
Nc1[nH]c(=O)ncc1F	inactive
NC(N)=NC(N)=NCCc1ccccc1	inactive
Nc1nc(N)nc(-c2cc(Cl)ccc2Cl)n1	inactive
Cc1cccc(Nc2ccncc2S(=O)(=O)NC(=O)NC(C)C)c1	inactive
O=P(O)(O)C(O)(Cc1cccnc1)P(=O)(O)O	inactive
CCOCC(O)COc1ccc(NC(=O)CC[S+](C)C)cc1 (stereo unspecified)	inactive
Cc1cccc(N(C)C(=S)Oc2ccc3ccccc3c2)c1	inactive
CN(C)CCc1c[nH]c2ccc(CS(=O)(=O)N3CCCC3)cc12	inactive
N[C@@H](C(=O)N[C@@H]1C(=O)N2C(C(=O)O)=C(Cl)CS[C@H]12)c1ccccc1	inactive
